D2 PAM-1: positive allosteric modulators of human D2 dopamine receptor; potentiation, % (no concentration beside the values); DiscoveRx D2 beta-arrestin cells, luminescence, 90 min; 100% = 57 uM dopamine signal; AID 624464; 0.23% of 360,000 active; in the data active = potentiation above about 50%
Target sequence (P14416 whole entry, looked up): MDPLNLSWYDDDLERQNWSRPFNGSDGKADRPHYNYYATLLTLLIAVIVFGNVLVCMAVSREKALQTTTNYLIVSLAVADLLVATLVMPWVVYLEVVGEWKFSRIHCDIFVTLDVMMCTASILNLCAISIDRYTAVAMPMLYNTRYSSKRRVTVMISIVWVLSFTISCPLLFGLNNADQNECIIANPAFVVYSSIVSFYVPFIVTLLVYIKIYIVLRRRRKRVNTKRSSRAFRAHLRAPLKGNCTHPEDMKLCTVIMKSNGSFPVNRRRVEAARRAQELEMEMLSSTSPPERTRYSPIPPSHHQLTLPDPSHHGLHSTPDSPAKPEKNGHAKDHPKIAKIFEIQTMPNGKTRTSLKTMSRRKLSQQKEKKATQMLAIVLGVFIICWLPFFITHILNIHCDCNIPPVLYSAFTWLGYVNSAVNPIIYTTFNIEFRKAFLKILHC
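D2 cells co-treated with compound plus 50 nM dopamine (EC20) for 90 min at 37 deg C to detect potentiation. Beta-arrestin recruitment was read as enzyme-fragment luminescence after 1 h at ambient temperature. Full response was set by 57 uM dopamine.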
D2 ag-1: D2 dopamine receptor (human) agonism. HEK293 T-REx D2 cells, calcium flux agonist mode. activation, % at 2 µM. 0.53% of 340,000 active. AID 485358;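 active = activation over 3 SD above normal in the single-dose calcium agonist read, cut at about 30% in these data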
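Agonism is scored from calcium flux in a force-coupled, inducible HEK293 cell line expressing D2, read kinetically for 180 s after compound addition against dopamine controls.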
D2 ag-2: human D2 receptor agonism in beta-arrestin assay; P14416; DiscoveRx PathHunter D2 beta-arrestin, luminescence, 90 min; 100% = 57 uM dopamine signal; activation, % (no concentration beside the values); 0.084% of 360,000 active; AID 624465; in the data active = activation above about 40%
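Agonist mode: compounds alone added to overnight-plated D2 PathHunter cells for 90 min at 37 C, with 57 uM final dopamine (EC100) defining full response. Beta-arrestin recruitment detected by chemiluminescent reagent, read after 1 h at ambient temperature.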
D2 PAM-2: positive allosteric modulators of human D2 dopamine receptor. P14416. HEK293 T-REx D2, calcium flux, EC20 dopamine potentiation. potentiation, % at 10 µM. 0.34% of 340,000 active. AID 485347;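 active = potentiation over 3 SD above the plate norm, cut at about 30% in these data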
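Using a no-wash calcium dye in inducible, force-coupled HEK293 Trex cells expressing D2, we tracked fluorescence each second for 180 s after compound, then for 180 s after EC20 dopamine to detect augmented signalling.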
D2 antagonist: D2 dopamine receptor (human) antagonism. AID 485344. HEK293 TREx D2 cells, calcium flux, dopamine EC80. inhibition, % at 10 µM. P14416. 2% of 340,000 active; in the data active = inhibition above about 30%; inactive = below that, where a call was filed
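Read-out: kinetic calcium fluorescence (1 cycle/s) in inducible HEK293 T-REx D2 cells after an EC80 dopamine addition that followed 180 s compound preincubation. Loss of the dopamine response indicates antagonism.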
A number is an active result; 0 = inactive; ? = inconclusive; - = no result shown. Sampled rows, rich in hits. Any-hit rate of the full collection: about 2.4%.

SMILES	D2 PAM-1	D2 ag-1	D2 ag-2	D2 PAM-2	D2 antagonist
CCOc1ccc(NC(=O)CCN2C(=O)CSc3ccccc32)cc1	0	0	0	0	0
COc1ccc(NC(=O)N2CCCCCC2)c(OC)c1	0	0	0	0	0
C/C(CCc1ccc2c(c1)OCO2)=N\N=C1\NC(=O)CC(C(=O)Nc2ccccc2F)S1 (stereo not given)	0	0	0	0	40.4
COc1ccc(NC(=O)c2c(NCc3cccc(OC)c3)sc3c2CCC3)cc1	-	0	-	0	-
O=[N+]([O-])c1cccc(-c2nnc(C34CC5CC(CC(C5)C3)C4)o2)c1	0	0	0	0	0
CCN1CCN(C(=O)C2c3cc(OC)c(OC)cc3C(=O)N(C)C2c2ccc(SC)cc2)CC1 (stereo not given)	0	0	0	46.4	0
Cc1ccc(Cl)cc1NS(=O)(=O)c1ccc(N2CCCCS2(=O)=O)cc1	-	0	-	0	-
Cc1nn(C)c(C)c1CCC(=O)N1CCCC(Nc2ccc(C(C)C)cc2)C1 (stereo not given)	0	0	0	36	0
COc1cc(C(=O)O/N=C2/C=CC(=O)C(C)=C2C)cc(OC)c1OC	72.0	0	?	0	0
COc1cc2c(cc1OC)CN(C(=O)CSc1nc(C)cc(C)c1C#N)CC2	0	0	0	34	0
O=C1c2ccccc2-c2nc3ccccc3n21	0	0	0	35	0
CSc1nc(Cl)cc(=O)[nH]1	0	0	0	0	0
CC1=C(C(=O)Nc2ccccc2)C(c2ccncc2)n2nc(SCc3ccccc3)nc2N1 (stereo not given)	-	0	-	0	-
Oc1cccc(C=NN=C2c3ccccc3-c3ccccc32)c1	0	-	0	-	-
CC(C)C(NC(=O)c1ccco1)C(=O)NCC(c1ccco1)N(C)C (stereo not given)	0	0	0	33	0
O=C(NCc1ccc2c(c1)OCO2)C(=O)NCC1OCCN1S(=O)(=O)c1ccccc1 (stereo not given)	0	-	0	-	-
O=C(OCCC12CC3CC(CC(C3)C1)C2)c1ccc(NCc2cc(O)ccc2O)cc1	64	-	?	-	-
CCOC(=O)C1CCCN(C(=O)CSc2ccc(NC(C)=O)cc2)C1 (stereo not given)	0	34	?	0	0
O=C(O)c1cccc(-n2c(/C=C/c3cccc([N+](=O)[O-])c3)nc3ccccc3c2=O)c1	0	0	0	0	0
O=C(NC1CCCC1)C(c1ccc(F)cc1)N(C(=O)Cc1cccs1)c1ccc2c(c1)OCCO2 (stereo not given)	0	0	0	0	0
Cc1cc(OCc2cc(C(=O)N3CCN(C)C(=O)[C@@H]3C)no2)cc(C)c1Cl	0	0	0	30	0
COc1ccc(Cc2nnc(NC(=O)c3ccc(OC)c(OC)c3)s2)cc1OC	0	0	0	0	0
Cc1cc(C)nc(/N=C(\N)Nc2ccc(S(=O)(=O)O)cc2)n1	0	0	0	0	0
NC[C@H]1O[C@H](O[C@H]2[C@H](O)[C@@H](O[C@H]3O[C@H](CO)[C@@H](O)[C@H](N)[C@H]3O)[C@H](N)C[C@@H]2N)[C@H](N)C[C@@H]1O	0	0	0	0	36.9
CCOC(=O)c1c(O)cc(C)cc1Nc1ccccc1	0	0	0	0	32.2
SMILES	D2 PAM-1	D2 ag-1	D2 ag-2	D2 PAM-2	D2 antagonist
COc1ccc2c(COC(=O)c3ccc(C)c(S(=O)(=O)N4CCOCC4)c3)cc(=O)oc2c1	0	-	0	-	-
COC(=O)c1[nH]c2cc(OC)ccc2c1NC(=O)CCN1CCN(c2ccccc2)CC1	0	0	0	0	63
COc1ccccc1C(=O)NC(=S)Nc1cccnc1Cl	0	0	0	0	0
COC(=O)[C@@]1(Cc2ccc(OC)cc2)[C@@H]2C(=CC(=O)[C@H]2CC(=O)C(=O)N2CCCC2)CN1C(=O)c1ccccc1	0	0	0	0	38.0
O=C(CSc1ccc(-c2ccc(F)cc2)nn1)NCCc1ccccc1	0	0	0	0	0
CCN(CC(=O)Nc1ccc(OC)cc1)CC(=O)Nc1sc2c(c1C(=O)OC)CCCC2	0	0	0	0	0
O=C(O)Cc1cn(-c2ccccc2)nc1-c1ccc(Cl)cc1	0	0	0	30.9	0
CC1(C(=O)O)CCCN1C(=O)c1ccco1 (stereo not given)	0	-	0	-	-
COc1ccc(S(=O)(=O)N2CCCC(c3cc(C(=O)NCc4cccnc4)no3)C2)cc1 (stereo not given)	0	-	0	-	-
O=c1cc(-c2ccc(OCc3ccccc3)cc2)oc2cc(OCc3ccccc3)cc(OCc3ccccc3)c12	0	-	0	-	-
CCN(c1ccccc1)S(=O)(=O)c1ccc(Cl)c(C(=O)NCC2CCCO2)c1 (stereo not given)	0	0	0	31	0
Cc1cccc(C(=O)Oc2c(Sc3ccccc3)c(C)nn2C(C)(C)C)c1	-	0	-	-	-
CN(CC(=O)Nc1ccc(S(=O)(=O)N2CCCC2)cc1)Cc1ccc(Cl)cc1Cl	63.8	0	?	0	0
CN(C)CC/C=C1\c2cc(F)ccc2CSc2ccccc21	0	0	0	0	37
Cc1ccc(C(CC(=O)O)NC(=O)CN2C(=O)c3ccccc3C2=O)cc1 (stereo not given)	0	0	0	0	43
CN(C)c1ccc(NC(=O)CCSc2nc(-c3ccco3)cc(C(F)(F)F)n2)cc1	-	0	-	0	-
CC(C)c1nnc(N2C(=O)C(O)=C(C(=O)c3cccs3)C2c2ccccc2)s1 (stereo not given)	0	166	0	0	48
O=C(NNC1=Nc2cccc3cccc1c23)c1ccc(Br)cc1	0	0	0	0	83.4
CC(=O)NC1CCCC(NC(C)=O)C1 (stereo not given)	0	-	0	-	-
COc1ccc(Nc2nc(C)nc3c2nnn3Cc2ccccc2)cc1OC	0	0	0	35	0
CC1(C)Nc2ccc(O)cc2-c2c1ssc2=S	0	0	0	0	36
Cc1ccc2c(cnn2C(=O)CCCC(=O)NCc2ccc(Cl)cc2)c1	0	0	0	0	0
CCc1ccc(C(=O)NNC(=O)Cn2c(=O)cnc3ccccc32)cc1	0	0	0	0	0
CCOC(=O)CNC(=O)c1ccc(-c2nn(C)c(=O)c3ccccc23)cc1	-	0	-	0	-
S=C(NCC1CCCO1)N1CCc2ccccc2C1 (stereo not given)	0	0	0	0	0
SMILES	D2 PAM-1	D2 ag-1	D2 ag-2	D2 PAM-2	D2 antagonist
CC(=O)C1=C(C)NC(C)=C(C(C)=O)C1c1ccccc1	0	0	41	0	0
CC1=C(C(=O)N2CCOCC2)CC(CC(=O)NCCc2ccccn2)C(=O)N1Cc1ccc(C(C)(C)C)cc1 (stereo not given)	0	-	0	-	-
Cc1ccc(-n2cccn2)c(CN2CCCC(C(=O)c3sccc3C)C2)c1 (stereo not given)	0	0	0	0	72.6
COc1cc(/C=C2\SC(=N)N(c3ccc(F)cc3)C2=O)ccc1O	0	0	0	0	55.8
COc1ccc(NC(=O)CN(c2ccc(OC)c(Cl)c2)S(=O)(=O)c2ccccc2)c(OC)c1	0	0	0	0	0
O=C(Nc1ccc(N2CCN(Cc3ccccc3Cl)CC2)cc1)c1cccnc1	0	0	0	0	0
CN(C)c1ccc(NC(=O)c2cccc(N3C(=O)C4C5C=CC(C5)C4C3=O)c2)cc1 (stereo not given)	0	0	0	0	36.1
